From PubChem BioAssay (NCATS)
Results filed as inconclusive are left out. The source made the active and inactive calls. Unless noted, calls follow the shape of the dose curve; as a rule, active = well fitted curve in the direction sought with a large enough effect; inconclusive = small, poorly fitted or top-dose-only effect, or another doubt; inactive = no such curve, though single readings can be large; an effect the other way counts as inactive or inconclusive.

Assays:
[1] = qHTS assay for measurement of the activity of small molecule inhibitors on Zika virus induced Caspase-3 activity in human astrocytoma cells (AID 1224859)
Outline: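 Compound added 1 h pre-infection; ZIKV 2 FFU/cell on SNB-19 cells, 6 h, 37 C/5% CO2. Caspase-Glo 3/7 luminescence; values as % inhibition of ZIKV-induced caspase activity.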

[2] = qHTS assay to identify small molecule inhibitors of chordoma cells - UCH-1 (AID 1259355); also: nearly all actives have a fitted effect of over 55% in size
Outline: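 Luminescent ATP read-out (CellTiter-Glo, 30min at room temperature) measured viability of UCH-1 cells exposed for 48hr to test drugs at 15 concentrations, co-dosed with a five-agent combination of auranofin, camptothecin, doxorubicin, rubitecan and topotecan.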

[3] = qHTS assay to identify small molecule inhibitors of chordoma cells - UCH-2 (AID 1259356); also: series mostly up to about 46 µM
[4] = P-glycoprotein substrates identified in KB-8-5-11 adenocarcinoma cell line, qHTS therapeutic library screen (AID 1346987); also: nearly all actives have a fitted effect of over 65% in size
Outline: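 KB-8-5-11, a colchicine-selected P-gp-overexpressing KB-3-1 subline, was grown without colchicine for the assay. Cells were seeded at 500 cells/well, dosed in concentration-response and incubated 72 h at 37 degree C, 5% CO2. Viability was read by CellTiter-Glo luminescence.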

[5] = NS1 protein of Zika virus - qHTS assay to identify small molecule inhibitors in human HEK 293 cells (AID 1347053); also: series mostly up to about 46 µM; nearly all actives have a fitted effect of over 55% in size
Outline: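 HEK 293; 20 h pre-culture, 37 C/5% CO2; cpd 1 h pre-infection; ZIKV MR766, MOI = 0.5, 24 h, 37 C; TR-FRET NS1 readout (two anti-NS1 Abs); norm. to no-virus vs infected.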

[6] = qHTS of pediatric cancer cell lines to identify multiple opportunities for drug repurposing: Primary screen for TC32 cells (AID 1347089); also: nearly all actives have a fitted effect of over 60% in size
Outline: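 Luminescent CellTiter-Glo read-out of metabolically active TC32 cells after 48 h compound exposure. Primary: MIPE 11-point, 0.78 nM–46 µM; NPC 8-point, 0.59 nM–46 µM. Confirmatory: 11-point dilutions.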

[7] = qHTS of pediatric cancer cell lines to identify multiple opportunities for drug repurposing: Primary screen for DAOY cells (AID 1347090); also: series mostly up to about 46 µM; nearly all actives have a fitted effect of over 55% in size
Outline: (§1)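 Eight- or eleven-point concentration series, 48 h treatment at 37 degrees C in growth media; readout CellTiter-Glo luminescence. Potency and efficacy were taken from the concentration-response curves.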

[8] = qHTS of pediatric cancer cell lines to identify multiple opportunities for drug repurposing: Primary screen for SJ-GBM2 cells (AID 1347091)
Outline: as §1

[9] = qHTS of pediatric cancer cell lines to identify multiple opportunities for drug repurposing: Primary screen for A673 cells (AID 1347092); also: nearly all actives have a fitted effect of over 45% in size
Outline: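 A673 cells (500-1,000 cells/well in growth media) were pre-incubated 5 h at 37 degrees C, then exposed to compounds for 48 h. Viability was read as CellTiter-Glo luminescence; concentration-response curves came directly from the primary screen.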

[10] = qHTS of pediatric cancer cell lines to identify multiple opportunities for drug repurposing: Primary screen for SK-N-MC cells (AID 1347093); also: series mostly up to about 46 µM
Outline: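 Metabolically active cells were quantified by ATP-dependent luminescence (CellTiter-Glo, 15 min at room temperature) following 48 h treatment. Cells had been plated at 500-1,000 per well and settled for 5 h beforehand.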

[11] = qHTS of pediatric cancer cell lines to identify multiple opportunities for drug repurposing: Primary screen for BT-37 cells (AID 1347094); also: series mostly up to about 57 µM
Outline: (§2)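 Viability was measured as metabolically active cells after 48 hours of treatment, read by CellTiter-Glo luminescence. Compounds were tested at multiple final concentrations, giving concentration-response curves.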

[12] = qHTS of pediatric cancer cell lines to identify multiple opportunities for drug repurposing: Primary screen for NB-EBc1 cells (AID 1347095)
Outline: as §2

[13] = Natriuretic polypeptide receptor (hNpr1) antagonism - Pilot counterscreen GloSensor control cell line (AID 1347045; calls by dose curve; also: series mostly up to about 38 µM)
Outline: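 HEK293 cGMP GloSensor cells preloaded 2 h with 2% GloSensor reagent, then compound 30 min before baseline luminescence read. Stimulated with 50 uM sodium nitroprusside, 20 min at room temperature, then read again; counterscreen for Npr1 antagonism.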

[14] = target: Atrial natriuretic peptide receptor 1 (Homo sapiens) (UniProt P16066); assay: Natriuretic polypeptide receptor (hNpr1) antagonism - Pilot screen (AID 1347049; calls by dose curve;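 also: agonist-evoked cGMP luminescence read 20 min after hNppA addition; series mostly up to about 58 µM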)
Outline: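 HEK293 cells co-expressing hNpr1 and the GloSensor pGS-40F cGMP luciferase sensor were preloaded with 2% GloSensor reagent for 2 h. Compounds were added for 30 min at room temperature, then cells were stimulated with 0.1 nM hNppA for 20 min before luminescence readout.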

[15] = target: Atrial natriuretic peptide receptor 2 (Homo sapiens) (UniProt P20594); assay: Natriuretic polypeptide receptor (hNpr2) antagonism - Pilot subtype selectivity assay (AID 1347050; calls by dose curve)
Outline: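 cGMP-sensor HEK293/hNpr2 cells; 2% GloSensor reagent 2 h RT; compounds 30 min; baseline luminescence read; 1 nM hNppC agonist 20 min RT; final luminescence read by CCD camera. Antagonism = reduced post-agonist signal.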

[16] = target: T1, Tyrosine-protein phosphatase non-receptor type substrate 1 (Homo sapiens) + Leukocyte surface antigen CD47 (Homo sapiens) (UniProt P78324+Q08722); assay: CD47-SIRPalpha protein protein interaction - LANCE assay qHTS validation (AID 1347057; active = well fitted curve in the direction sought with a large enough effect in the signal ratio, with a control signal flat, not every such curve was filed as active; the % refers to the signal ratio; also: series mostly up to about 38 µM)
Outline: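 First, His-tagged CD47 and Eu-labelled anti-His antibody met the compound for 30 min; next, site-specifically biotinylated SIRPalpha was added for 30 min; finally streptavidin-APC was added before reading the TR-FRET ratio.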

[17] = target: T1, Tyrosine-protein phosphatase non-receptor type substrate 1 (Homo sapiens) + Leukocyte surface antigen CD47 (Homo sapiens); assay: CD47-SIRPalpha protein protein interaction - HTRF assay qHTS validation (AID 1347058; active = well fitted curve in the direction sought with a large enough effect in the signal ratio, not every such curve was filed as active; the % refers to the signal ratio; also: series mostly up to about 38 µM)
Outline: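 TR-FRET read (Ch1/Ch2 ratio) of soluble extracellular CD47 and Avi-biotinylated SIRPalpha domains in PBS pH 7.4 with 0.05% IGEPAL; 7-point compound titration. Sequential 30 min room-temperature steps; non-biotinylated SIRPalpha as control inhibitor.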

[18] = target: T1, Tyrosine-protein phosphatase non-receptor type substrate 1 (Homo sapiens) + Leukocyte surface antigen CD47 (Homo sapiens); assay: CD47-SIRPalpha protein protein interaction - Alpha assay qHTS validation (AID 1347059);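 also: bead proximity luminescence from CD47 binding SIRPalpha after compound preincubation with SIRPalpha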
Outline: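 Soluble extracellular domains: Avi-tag biotinylated SIRPalpha (25 nM) preincubated 30 min RT with compound, then 6His-CD47 (12.5 nM) 30 min; Ni-NTA acceptor and streptavidin donor beads (10 ug/mL) 30 min, AlphaScreen read. PBS pH 7.4, 0.05% IGEPAL.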

[19] = target: Parathyroid hormone/parathyroid hormone-related peptide receptor (Homo sapiens) (UniProt Q03431); assay: qHTS for PTHR1 Agonists: Optimization Screen against the NCGC LOPAC library (AID 1347079);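 also: GloSensor cAMP luminescence in HEK-293 GP2 cells expressing human PTHR1 with IBMX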
Outline: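 Agonist readout: GloSensor cAMP luminescence, read after 15 min at room temperature. HEK-293-derived GP2 line carries PTHR1; compounds tested as a titration for 1 hr at 37C in presence of IBMX. M-PTH (1-15) served as control.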

[20] = P-glycoprotein substrates identified in KB-3-1 adenocarcinoma cell line, qHTS therapeutic library screen (AID 1346986); conditions: KB-3-1 parental cells viability, CellTiter-Glo, 72 h; also: nearly all actives have a fitted effect of over 60% in size
Outline: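 Resistance attributable to P-gp was assessed by comparing AC50 in KB-8-5-11 with parental KB-3-1 and by tariquidar reversal. Cells were exposed 72 h and viability read by CellTiter-Glo.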

Measured: Potency

T1 sequence (P78324 whole entry, looked up): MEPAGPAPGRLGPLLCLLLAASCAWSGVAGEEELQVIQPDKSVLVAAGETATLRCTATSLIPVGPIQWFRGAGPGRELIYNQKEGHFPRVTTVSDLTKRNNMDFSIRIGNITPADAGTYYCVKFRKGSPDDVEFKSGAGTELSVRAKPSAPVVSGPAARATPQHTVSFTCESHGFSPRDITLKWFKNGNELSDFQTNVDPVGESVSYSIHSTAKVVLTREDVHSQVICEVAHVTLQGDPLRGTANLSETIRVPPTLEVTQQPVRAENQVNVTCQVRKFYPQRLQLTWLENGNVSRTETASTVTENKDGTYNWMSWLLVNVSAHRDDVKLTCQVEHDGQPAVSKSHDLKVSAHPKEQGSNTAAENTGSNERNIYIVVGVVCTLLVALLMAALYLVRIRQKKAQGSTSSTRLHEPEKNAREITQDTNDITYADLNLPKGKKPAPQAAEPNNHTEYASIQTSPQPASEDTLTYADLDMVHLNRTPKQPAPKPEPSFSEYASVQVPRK
T1 sequence (Q08722 whole entry, looked up): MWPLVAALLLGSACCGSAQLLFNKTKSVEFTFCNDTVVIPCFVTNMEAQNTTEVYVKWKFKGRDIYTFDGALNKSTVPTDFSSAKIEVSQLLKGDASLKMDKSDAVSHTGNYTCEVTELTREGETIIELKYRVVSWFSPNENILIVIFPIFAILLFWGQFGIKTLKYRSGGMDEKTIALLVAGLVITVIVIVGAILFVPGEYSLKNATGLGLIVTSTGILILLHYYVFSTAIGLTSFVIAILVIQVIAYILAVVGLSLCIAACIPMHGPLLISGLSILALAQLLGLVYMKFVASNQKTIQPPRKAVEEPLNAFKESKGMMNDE
Parathyroid hormone/parathyroid hormone-related peptide receptor (Homo sapiens), sequence (Q03431 whole entry, looked up): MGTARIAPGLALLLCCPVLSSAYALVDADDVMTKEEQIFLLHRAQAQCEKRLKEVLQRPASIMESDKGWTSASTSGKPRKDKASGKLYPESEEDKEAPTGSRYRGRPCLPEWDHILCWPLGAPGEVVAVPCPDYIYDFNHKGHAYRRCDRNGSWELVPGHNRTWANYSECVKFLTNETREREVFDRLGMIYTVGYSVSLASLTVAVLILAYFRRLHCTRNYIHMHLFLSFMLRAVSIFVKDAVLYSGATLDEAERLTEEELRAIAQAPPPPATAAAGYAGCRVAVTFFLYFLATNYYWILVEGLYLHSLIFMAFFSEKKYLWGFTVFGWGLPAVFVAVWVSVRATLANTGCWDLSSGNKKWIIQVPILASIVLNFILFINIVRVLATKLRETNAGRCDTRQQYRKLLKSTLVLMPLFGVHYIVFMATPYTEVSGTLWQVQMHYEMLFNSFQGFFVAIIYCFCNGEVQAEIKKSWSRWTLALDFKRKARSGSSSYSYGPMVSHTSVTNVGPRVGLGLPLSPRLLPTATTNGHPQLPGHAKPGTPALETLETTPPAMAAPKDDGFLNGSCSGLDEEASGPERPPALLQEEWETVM
Atrial natriuretic peptide receptor 1 (Homo sapiens), sequence (P16066 whole entry, looked up): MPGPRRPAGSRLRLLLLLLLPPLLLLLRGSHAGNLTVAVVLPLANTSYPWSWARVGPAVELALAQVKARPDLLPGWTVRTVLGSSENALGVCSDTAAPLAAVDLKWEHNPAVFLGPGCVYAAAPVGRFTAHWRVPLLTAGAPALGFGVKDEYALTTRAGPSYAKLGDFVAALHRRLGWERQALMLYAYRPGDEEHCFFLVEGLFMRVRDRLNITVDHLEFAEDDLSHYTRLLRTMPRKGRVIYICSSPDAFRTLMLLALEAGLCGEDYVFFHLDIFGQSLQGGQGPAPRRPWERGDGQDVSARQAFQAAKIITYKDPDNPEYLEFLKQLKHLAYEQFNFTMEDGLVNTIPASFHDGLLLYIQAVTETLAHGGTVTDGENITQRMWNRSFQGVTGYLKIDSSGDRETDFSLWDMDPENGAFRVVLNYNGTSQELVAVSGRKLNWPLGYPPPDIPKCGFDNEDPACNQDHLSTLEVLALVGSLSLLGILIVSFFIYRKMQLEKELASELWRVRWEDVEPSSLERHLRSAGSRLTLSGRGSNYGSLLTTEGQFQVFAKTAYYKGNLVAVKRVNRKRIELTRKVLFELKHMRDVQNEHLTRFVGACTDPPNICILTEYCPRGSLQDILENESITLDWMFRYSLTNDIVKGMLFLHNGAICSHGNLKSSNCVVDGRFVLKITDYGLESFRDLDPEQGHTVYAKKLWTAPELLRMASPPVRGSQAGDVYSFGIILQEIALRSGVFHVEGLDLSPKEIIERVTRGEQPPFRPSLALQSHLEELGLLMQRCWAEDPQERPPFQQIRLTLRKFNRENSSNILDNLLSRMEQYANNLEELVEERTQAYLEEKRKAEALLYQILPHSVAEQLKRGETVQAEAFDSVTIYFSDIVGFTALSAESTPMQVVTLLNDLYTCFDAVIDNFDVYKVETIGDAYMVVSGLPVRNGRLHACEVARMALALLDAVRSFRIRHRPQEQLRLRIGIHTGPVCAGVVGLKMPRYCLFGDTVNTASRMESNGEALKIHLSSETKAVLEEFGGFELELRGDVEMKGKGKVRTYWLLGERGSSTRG
Atrial natriuretic peptide receptor 2 (Homo sapiens), sequence (P20594 whole entry, looked up): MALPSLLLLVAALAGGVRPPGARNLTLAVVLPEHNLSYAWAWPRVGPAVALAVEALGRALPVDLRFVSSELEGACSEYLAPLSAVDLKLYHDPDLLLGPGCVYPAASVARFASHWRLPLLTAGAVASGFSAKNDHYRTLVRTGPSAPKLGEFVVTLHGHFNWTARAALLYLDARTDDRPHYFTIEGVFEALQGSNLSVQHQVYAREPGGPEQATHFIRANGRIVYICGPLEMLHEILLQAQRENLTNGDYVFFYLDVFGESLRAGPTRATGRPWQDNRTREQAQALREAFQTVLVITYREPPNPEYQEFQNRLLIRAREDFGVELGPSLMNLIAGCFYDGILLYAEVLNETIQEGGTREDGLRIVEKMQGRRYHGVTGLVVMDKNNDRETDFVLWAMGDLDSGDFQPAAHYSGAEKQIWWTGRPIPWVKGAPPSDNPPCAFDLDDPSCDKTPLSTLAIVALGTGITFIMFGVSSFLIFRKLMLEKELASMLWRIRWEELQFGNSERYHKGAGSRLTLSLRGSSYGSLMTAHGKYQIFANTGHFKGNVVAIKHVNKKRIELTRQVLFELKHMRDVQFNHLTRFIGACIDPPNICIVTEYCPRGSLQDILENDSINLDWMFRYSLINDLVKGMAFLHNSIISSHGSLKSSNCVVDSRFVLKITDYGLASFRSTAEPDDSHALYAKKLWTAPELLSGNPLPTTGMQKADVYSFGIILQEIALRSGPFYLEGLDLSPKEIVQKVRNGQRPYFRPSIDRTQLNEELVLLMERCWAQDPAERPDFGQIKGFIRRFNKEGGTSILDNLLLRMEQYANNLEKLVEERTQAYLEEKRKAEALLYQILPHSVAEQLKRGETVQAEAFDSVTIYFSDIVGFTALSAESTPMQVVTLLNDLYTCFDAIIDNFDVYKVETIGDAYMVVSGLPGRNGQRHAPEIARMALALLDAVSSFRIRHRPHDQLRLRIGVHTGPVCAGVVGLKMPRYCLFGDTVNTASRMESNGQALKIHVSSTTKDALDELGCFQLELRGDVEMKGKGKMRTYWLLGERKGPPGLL

Cc1cn([C@H]2C[C@H](F)[C@@H](CO)O2)c(=O)[nH]c1=O
inactive: [1] | [2] | [3] | [4] | [5] | [6] | [7] | [8] | [9]

CCCCNC(=O)NS(=O)(=O)c1ccc(N)cc1
not listed: [13] | [14] | [15] | [16] | [17] | [18] | [19] | [20]
inactive: all other assays above

CCCCCCCCCCCCCCCCO
not listed: [13] | [14] | [15] | [16] | [17] | [18] | [19] | [20]
inactive: all other assays above

CC[N+](C)(CC)CCOC(=O)C(O)(c1ccccc1)C1CCCCC1 (centres undefined)
not listed: [13] | [14] | [15] | [16] | [17] | [18] | [19] | [20]
inactive: all other assays above

CCN(CC)CCOC(=O)C1(c2ccccc2)CCCC1
not listed: [13] | [14] | [15] | [16] | [17] | [18] | [19] | [20]
inactive: all other assays above

CN1CCC(OC(c2ccccc2)c2ccccc2)CC1
not listed: [13] | [14] | [15] | [16] | [17] | [18] | [19] | [20]
inactive: all other assays above

NS(=O)(=O)Cc1noc2ccccc12
not listed: [13] | [14] | [15] | [16] | [17] | [18] | [19] | [20]
inactive: all other assays above

CC(C)(C)NC[C@H](O)COc1nsnc1N1CCOCC1
not listed: [20]
inactive: all other assays above

FC1(F)C(F)(F)C(F)(F)C2(F)C(F)(F)C(F)(F)C(F)(F)C(F)(F)C2(F)C1(F)F (centres undefined)
not listed: [13] | [14] | [15] | [16] | [17] | [18] | [19] | [20]
inactive: all other assays above

CCCCN=C(N)N=C(N)N
not listed: [9] | [13] | [14] | [15] | [16] | [17] | [18] | [19]
inactive: all other assays above

O=C(O)Cc1csc(-c2ccc(Cl)cc2)n1
not listed: [13] | [14] | [15] | [16] | [17] | [18] | [19] | [20]
inactive: all other assays above

O=C(O)c1ccc(S(=O)(=O)N(Cl)Cl)cc1
not listed: [13] | [14] | [15] | [16] | [17] | [18] | [19] | [20]
inactive: all other assays above

NC(N)=NCc1cccc(I)c1
inactive: [1] | [2] | [3] | [4] | [13] | [14] | [15] | [5] | [16] | [18] | [19]

CC1=C(C(=O)O)N2C(=O)[C@@H](NC(=O)[C@H](N)c3ccccc3)[C@H]2SC1
not listed: [13] | [14] | [15] | [16] | [17] | [18] | [19] | [20]
inactive: all other assays above

CC(=O)Nc1ccc(S(=O)(=O)Nc2ccc([N+](=O)[O-])cc2)cc1
not listed: [13] | [14] | [15] | [16] | [17] | [18] | [19] | [20]
inactive: all other assays above

O=C1C(CCS(=O)c2ccccc2)C(=O)N(c2ccccc2)N1c1ccccc1 (centres undefined)
not listed: [13] | [14] | [15] | [16] | [17] | [18] | [19] | [20]
inactive: all other assays above

O=C1OC2(c3ccccc31)c1cc(Br)c(O)c(Br)c1Oc1c2cc(Br)c(O)c1Br
inactive: [1] | [2] | [3] | [4] | [5] | [6] | [7] | [8] | [9] | [11] | [12]

CCc1ccc(C(=O)C(C)CN2CCCCC2)cc1 (centres undefined)
not listed: [13] | [14] | [15] | [16] | [17] | [18] | [19] | [20]
inactive: all other assays above

CC(C)[C@@H]1CC[C@@H](C)CC1=O
inactive: [1] | [2] | [3] | [4] | [5] | [6] | [7] | [8] | [9] | [11] | [12]
